# Laboratory results from PubChem BioAssay (EPA / NIEHS).
# Inconclusive results are not listed. Some structures have more than one record in an assay (separate samples or runs), and their calls can disagree. The source made the active and inactive calls. How the source made its calls: active means hit-call score of the fitted dose curve at least 0.9, where 1 is the maximum; inconclusive means response in the unintended direction; inactive means score below 0.9.
# Key:
# [1] = ATG_XTT_Cytotoxicity: Cytotoxicity Assessment in the Attagene TRANS-FACTORIAL HepG2 Assay (AID 2283584);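 on AC50: XTT signal for cell number as viability in transfected HepG2 cells; cells exposed to compound for 24 h before reading; active means loss of viability signal versus DMSO baseline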
# In short: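 HepG2 cells transiently transfected with GAL4-UAS multiple reporter units, dosed 24 h; cytotoxicity read by XTT as loss of signal versus DMSO baseline.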
# [2] = TOX21_p53_BLA_p2_viability: Viability Assessment in the Tox21 HCT-116 p53 Agonism Beta-lactamase Assay, Phase 2 (AID 2283591);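 further: compound exposure lasted 16 h at 37 °C; actives lower the ATP signal meaning cytotoxicity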
# In short: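 HCT116 p53-bla cells, 4000/well, dosed after 5 h plating (217-fold dilution of DMSO stocks) and incubated 16 h at 37C. Viability taken as cellular ATP by CellTiter-Glo luminescence after 30 min RT; signal loss marks cytotoxicity.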
# [3] = target: Cellular tumor antigen p53 (Homo sapiens) (UniProt P04637); assay: TOX21_p53_BLA_p2_ratio: Tox21 HCT-116 p53 Agonism Beta-lactamase Assay, Ratio, Phase 2 (AID 2283592)
# In short: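 First, HCT116 reporter cells settle for 5 h at 37C. Next, DMSO compound solutions are pinned in (217-fold dilution) and left 16 h. Finally, CCF4-AM substrate is loaded 2 h at room temperature and the 460/530 nm ratio read.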
# [4] = TOX21_p53_BLA_p3_viability: Viability Assessment in the Tox21 HCT-116 p53 Agonism Beta-lactamase Assay, Phase 3 (AID 2283593);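 further: cells exposed to compound for 16 h before reading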
# In short: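 HCT116 cells, 4000/well, dosed 5 h after plating by pin transfer (217-fold dilution from DMSO stock) and incubated 16 h at 37C, 5% CO2. Viability read as ATP luminescence with CellTiter-Glo after 30 min at room temperature.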
# [5] = target: Cellular tumor antigen p53 (Homo sapiens) (UniProt P04637); assay: TOX21_p53_BLA_p3_ratio: Tox21 HCT-116 p53 Agonism Beta-lactamase Assay, Ratio, Phase 3 (AID 2283596)
# In short: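 Cells were seeded at 4000/well, rested 5 h at 37C, then dosed with DMSO compound solutions (217-fold dilution) for 16 h. CCF4-AM substrate was loaded for 2 h at room temperature, and the 460/530 nm emission ratio was fitted for gain of signal versus DMSO.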
# [6] = TOX21_p53_BLA_p4_viability: Viability Assessment in the Tox21 HCT-116 p53 Agonism Beta-lactamase Assay, Phase 4 (AID 2283597);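 further: hits lower the luminescence signal meaning cytotoxicity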
# In short: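 4000 HCT116 cells per well; 5 h attachment; compounds from DMSO, 217-fold dilution; 16 h at 37C. Then CCF4-AM, 2 h RT, followed by CellTiter-Glo, 30 min RT, luminescence. Decrease = cytotoxicity.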
# Cellular tumor antigen p53 (Homo sapiens), sequence (P04637 whole entry, looked up): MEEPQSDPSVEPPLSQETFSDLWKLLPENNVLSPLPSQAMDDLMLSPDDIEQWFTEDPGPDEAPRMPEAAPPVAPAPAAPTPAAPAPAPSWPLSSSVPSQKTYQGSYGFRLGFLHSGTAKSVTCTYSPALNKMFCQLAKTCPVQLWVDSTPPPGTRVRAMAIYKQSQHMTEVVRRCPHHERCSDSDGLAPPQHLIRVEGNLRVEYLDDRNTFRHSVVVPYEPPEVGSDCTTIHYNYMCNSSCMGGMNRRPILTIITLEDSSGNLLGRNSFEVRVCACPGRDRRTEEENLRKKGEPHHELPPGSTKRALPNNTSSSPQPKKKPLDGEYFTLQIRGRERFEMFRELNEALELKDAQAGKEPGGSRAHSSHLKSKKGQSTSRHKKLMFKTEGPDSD
structure (smiles),measurement,setting,value
NC(=O)c1cccnc1,outcome,[1],inactive
same,outcome,[2],inactive
same,outcome,[3],inactive
same,outcome,[4],inactive
same,outcome,[5],inactive
same,outcome,[6],inactive
COc1ccc2[nH]cc(CCNC(C)=O)c2c1,outcome,[1],inactive
same,outcome,[2],inactive
same,outcome,[3],inactive
same,outcome,[4],inactive
same,outcome,[5],inactive
same,outcome,[6],inactive
O=[N+]([O-])c1cc(N(CCO)CCO)ccc1NCCO,outcome,[1],inactive
same,outcome,[2],inactive
same,outcome,[3],inactive
same,outcome,[4],inactive
same,outcome,[5],inactive
same,outcome,[6],inactive
O=c1cc(-c2ccc(O)cc2)oc2cc(O)cc(O)c12,outcome,[1],inactive
same,outcome,[2],inactive
same,outcome,[3],inactive
same,AC50,[5],14.6 µM (active)
same,outcome,[5],inactive
same,outcome,[6],inactive
CCOC(=O)COC(=O)c1ccccc1C(=O)OCC,outcome,[1],inactive
same,outcome,[2],inactive
same,outcome,[6],inactive
CC(=O)CC(=O)N(C)C,outcome,[1],inactive
same,outcome,[2],inactive
same,outcome,[3],inactive
same,outcome,[5],inactive
same,outcome,[6],inactive
CC(C)OB(OC(C)C)OC(C)C,outcome,[1],inactive
same,outcome,[2],inactive
same,outcome,[3],inactive
same,outcome,[5],inactive
same,outcome,[6],inactive
CCCCOCCOCCOCCO,outcome,[1],inactive
same,outcome,[2],inactive
same,outcome,[4],inactive
same,outcome,[5],inactive
same,outcome,[6],inactive
CC(=O)Nc1cc(S(=O)(=O)O)cc2cc(S(=O)(=O)O)c(N=Nc3ccccc3)c(O)c12,outcome,[1],inactive
same,outcome,[2],inactive
same,outcome,[3],inactive
same,outcome,[5],inactive
same,outcome,[6],inactive
CN(C)CCC=C1c2ccccc2CCc2ccccc21,AC50,[1],157 µM (active)
same,AC50,[2],74.2 µM (active)
same,outcome,[3],inactive
same,outcome,[4],inactive
same,outcome,[5],inactive
same,AC50,[6],72.1 µM (active)
same,outcome,[6],inactive
CCCCCCCCCCCCOCCOS(=O)(=O)O,AC50,[1],154 µM (active)
same,outcome,[2],inactive
same,outcome,[4],inactive
same,AC50,[6],60.4 µM (active)
CCCCCCCCCC(=O)OCC,outcome,[1],inactive
same,outcome,[2],inactive
same,outcome,[4],inactive
same,outcome,[5],inactive
O=S1(=O)CC(Cl)(Cl)C(Cl)(Cl)C1,AC50,[1],26 µM (active)
same,AC50,[2],7.38 µM (active)
same,outcome,[3],inactive
same,AC50,[4],24.9 µM (active)
same,AC50,[5],47.6 µM (active)
same,AC50,[6],9.34 µM (active)
CC(O)CNCC(C)O (centres undefined),outcome,[1],inactive
same,outcome,[2],inactive
same,outcome,[3],inactive
same,outcome,[4],inactive
same,outcome,[5],inactive
same,outcome,[6],inactive
CCCCCCC(C)O (centres undefined),outcome,[1],inactive
same,outcome,[2],inactive
same,outcome,[3],inactive
same,outcome,[4],inactive
same,outcome,[5],inactive
same,outcome,[6],inactive
CC(O)COCC(C)O (centres undefined),outcome,[1],inactive
same,outcome,[2],inactive
same,outcome,[3],inactive
same,outcome,[4],inactive
same,outcome,[5],inactive
same,outcome,[6],inactive
CN1CCc2cccc3c2[C@H]1Cc1ccc(O)c(O)c1-3,outcome,[1],inactive
same,AC50,[3],56.6 µM (active)
same,outcome,[3],inactive
same,outcome,[4],inactive
same,outcome,[5],inactive
CCCCCCCC1CCCC1=O (centres undefined),outcome,[1],inactive
same,outcome,[2],inactive
same,outcome,[5],inactive
C=C/C(C)=C/C/C=C(\C)CCC=C(C)C,outcome,[1],inactive
same,outcome,[2],inactive
same,outcome,[4],inactive
same,outcome,[5],inactive
CCCCCCCCCCCCCC(=O)OCC,outcome,[1],inactive
same,outcome,[2],inactive
same,outcome,[3],inactive
same,outcome,[5],inactive
C=C(C)C(=O)OCCN(C)C,outcome,[1],inactive
same,outcome,[2],inactive
same,outcome,[4],inactive
same,outcome,[5],inactive
CCC(C)(C)C1CCC(OC)CC1 (centres undefined),outcome,[1],inactive
same,outcome,[2],inactive
same,outcome,[4],inactive
same,outcome,[5],inactive
same,outcome,[6],inactive
O=S(=O)(O)CCCN1CCOCC1,outcome,[1],inactive
same,outcome,[2],inactive
same,outcome,[6],inactive
CC(CCO)CC(C)(C)C (centres undefined),outcome,[1],inactive
same,outcome,[2],inactive
same,outcome,[3],inactive
same,outcome,[5],inactive
same,outcome,[6],inactive
c1ccc(Cc2ccccc2)cc1,outcome,[1],inactive
same,outcome,[2],inactive
same,outcome,[5],inactive
COc1ccccc1NC(=O)CC(C)=O,outcome,[1],inactive
same,outcome,[2],inactive
same,outcome,[3],inactive
same,outcome,[4],inactive
same,outcome,[5],inactive
same,outcome,[6],inactive
COc1ccc(C(C)=O)cc1,outcome,[1],inactive
same,outcome,[3],inactive
Nc1cc([N+](=O)[O-])ccc1C(=O)O,outcome,[1],inactive
same,outcome,[2],inactive
same,outcome,[3],inactive
same,outcome,[5],inactive
CCCCCCCOC(C)=O,outcome,[1],inactive
same,outcome,[2],inactive
same,outcome,[4],inactive
same,outcome,[6],inactive
CC/C=C\CCCCO,outcome,[1],inactive
same,outcome,[3],inactive
C=CCOCC(O)CO (centres undefined),outcome,[1],inactive
same,outcome,[2],inactive
same,outcome,[4],inactive
same,outcome,[5],inactive
C=C(C)CCCC(C)CCO (centres undefined),outcome,[1],inactive
same,outcome,[2],inactive
same,outcome,[4],inactive
same,outcome,[6],inactive
S=c1[nH][nH]c(=S)s1,outcome,[1],inactive
same,outcome,[2],inactive
same,outcome,[3],inactive
same,outcome,[6],inactive
CCCCCCCCCCCCCCCCCC(=O)OCCCCCCCCCCCCCC(C)C,outcome,[1],inactive
same,outcome,[2],inactive
same,outcome,[6],inactive
[Cu+],outcome,[1],inactive
same,outcome,[2],inactive
same,outcome,[6],inactive
Cc1cccc(O)c1,outcome,[1],inactive
same,outcome,[2],inactive
same,outcome,[5],inactive
O=Cc1ccccc1O,outcome,[1],inactive
same,outcome,[2],inactive
same,outcome,[3],inactive
same,outcome,[4],inactive
same,outcome,[5],inactive
same,outcome,[6],inactive
CC(C)C(=O)OCC=Cc1ccccc1,outcome,[1],inactive
same,outcome,[2],inactive
same,outcome,[3],inactive
same,outcome,[5],inactive
c1coc(CNc2ncnc3nc[nH]c23)c1,outcome,[1],inactive
same,outcome,[2],inactive
same,outcome,[4],inactive
same,outcome,[6],inactive
CC(=O)c1ccc(O)cc1,outcome,[1],inactive
same,outcome,[2],inactive
same,outcome,[4],inactive
same,outcome,[5],inactive
O=C(O)C1=NN(c2ccc(S(=O)(=O)O)cc2)C(=O)C1,outcome,[1],inactive
same,outcome,[2],inactive
same,outcome,[5],inactive
CCc1cccc(O)c1,outcome,[1],inactive
same,outcome,[2],inactive
same,outcome,[3],inactive
same,outcome,[5],inactive
C=C1CC/C=C(\C)CC[C@@H]2[C@@H]1CC2(C)C,outcome,[1],inactive
same,outcome,[3],inactive
same,outcome,[4],inactive
same,outcome,[6],inactive
CC/C=C\C#N,outcome,[1],inactive
same,outcome,[3],inactive
same,outcome,[5],inactive
same,outcome,[6],inactive
